Results from PubChem BioAssay AID488890 (Southern Research Specialized Biocontainment Screening …, 2010).
Among all 320,000 compounds or so, about 1,300 (0.41%) were called active. Roughly 3% stayed inconclusive and do not appear here. The rule behind the calls is not given here. A selection follows. Measured potencies and affinities stand elsewhere.

Assay: growth inhibition of non-replicating M. tuberculosis (AID 488890);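 note: plate controls were DMSO cells for no effect and high antibiotic wells for full effect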
Conditions: Mycobacterium tuberculosis non-replicating, at 25 µM, stronger effect = higher value

Structure (SMILES)	inhibition [%]
COc1cc(C(=O)N2CCC(NC(=O)C(Cc3ccccc3C)NC(C)=O)CC2)cc(OC)c1OC (configuration not stated)	3.5
Cc1c(Br)c([N+](=O)[O-])nn1CC(=O)c1ccccc1	-6.01
Cc1nc([N+](=O)[O-])cn1CC(=O)c1ccc(Cl)cc1	-12.5
Cc1nc([N+](=O)[O-])c(Br)n1CC(=O)c1cccc([N+](=O)[O-])c1	68.4
COC(=O)Cn1c(C)nc([N+](=O)[O-])c1Br	-5.82
COc1ccc(OC)c(C(c2nnnn2CC2CCCO2)N2CCN(C)CC2)c1 (configuration not stated)	9.88
COc1ccc(F)cc1S(=O)(=O)Nc1ccncc1	10.8
N/C(COc1ncn(-c2ccccc2)n1)=N\S(=O)(=O)c1ccccc1	20.4
CCOC(=O)C1CCCN(Cc2nc(N)nc(Nc3ccccc3)n2)C1 (configuration not stated)	42
O=C(NC1CCCC1)c1nc2c(nnn2Cc2ccccc2Cl)c(=O)[nH]1	79.4
O=C(NC1CC1)c1nc2c(nnn2Cc2ccccc2Cl)c(=O)[nH]1	17.4
Cn1c(CCc2ccccc2)nnc1SCC(=O)N1CCCC1	-11.6
O=C1NC2(CCCCC2)N=C1c1ccccc1	-21.1
N#CC(C#N)=c1ccc2c(c1)N1C(c3ccccc3)=CC(c3ccccc3)C3CCCCC31N=2 (configuration not stated)	-0.07
CCOc1ccc(OCC(O)CNC2CCN(Cc3ccccc3)CC2)cc1 (configuration not stated)	35
CC(C)(c1ccccc1)c1ccc(OCC(O)CN2CCCC2)cc1 (configuration not stated)	50
CC(C)(C)c1ccc(-n2ncc3c2CCCC3NC(=O)CN2CCOC2=O)cc1 (configuration not stated)	10.9
COC(=O)Nc1ccc(S(=O)(=O)N2c3ccccc3CCC2C)cc1 (configuration not stated)	47.6
Cc1ccc(S(=O)(=O)N2CCC(C(=O)OC(C)C(=O)N(C)c3ccccc3)CC2)cc1C (configuration not stated)	36

Structure (SMILES)	inhibition [%]
CC(C)Oc1ccc(Cn2c(=O)oc3ccccc32)cc1	72
CCCCOc1ccc(Cn2c(=O)oc3ccccc32)cc1	59
CCSc1ncc(C)cc1[N+](=O)[O-]	-10.3
O=C(c1cccs1)N1CCN(Cc2ccccn2)CC1	-6.8
Cc1cccc(Cn2c(Cc3ccccc3)nc3ccccc32)c1	46.2
CCOC(=O)COc1cc(N2C(=O)CSCC2=O)c(Cl)cc1Cl	-8.36
COCCOc1cc(N)c(Cl)cc1Cl	10.4
CN(C)/C=N/c1ncc(-c2ncc(C(F)(F)F)cc2Cl)cn1	-8.2
CCn1nccc1C(=O)Nc1cccc(C)c1C	5.9
COc1ccc(CC(C)CC(=O)Nc2ccc(OC)cc2)cc1 (configuration not stated)	49.1
Cc1ccc2c(c1)c(C1=NC(=S)NC1=O)c(O)n2C	-2.45
O=C1N=c2ccccc2=C1c1[nH]c(=S)[nH]c1O	9.01
O=C1N=c2ccccc2=C1c1c(O)[nH]c2c(C(F)(F)F)cccc12	27.4
C=CCn1c(O)c(N=O)c2ccccc21	-1.03
CCn1c(O)c(C2=c3ccccc3=NC2=O)c2cc(Br)ccc21	73.8
C=CCn1c(O)c(C2=c3ccccc3=NC2=O)sc1=Nc1ccc(O)cc1	30.7
CC(C(=O)N1CCN=C1c1ccccc1)N1C(=O)c2ccccc2C1=O (configuration not stated)	-7.08
O=C(CN1C(=O)NC2(CCCCC2)C1=O)Nc1ccc(Cl)cc1	-0.81
C/C(=N/NC(=O)CCC(=O)Nc1ccc(Br)cc1)c1ccc(Br)cc1	-21.4

Structure (SMILES)	inhibition [%]
O=C(NCc1ccccc1)c1ccco1	64.3
O=C(NNC(=O)c1ccco1)c1ccccc1	-6.91
Cc1ccc(/C=C2\SC(=S)N(CCC(=O)NCCCN3CCOCC3)C2=O)cc1	8.18
CCOc1ccc(C(=O)c2cc([N+](=O)[O-])ccc2Cl)cc1	6.56
O=C(c1ccc(S(=O)(=O)Nc2ccccc2)cc1)N1CCC1	-11.7
CCCNC1=C(C)C(=O)C2=C(C1=O)C(COC(N)=O)[C@]1(OC)C3NC3CN21 (some centres not stated)	55.1
COc1cccc2cc(C(=O)NCc3ccc(Cl)cc3)c(=O)oc12	57.8
CCN(CC)c1ccc2cc(C(C)=O)c(=O)oc2c1	3.33
COc1ccc(CCNC(=O)c2cc3cccc(OC)c3oc2=O)cc1OC	0.35
CCN(CC)c1ccc2cc(C(N)=O)c(=N)oc2c1	31.1
Cn1c(=O)c(=O)n(C)c2cc(S(=O)(=O)N3CCN(Cc4ccccc4)CC3)ccc21	5.19
Nc1nc(-c2ccc3ccccc3c2)c(C2(O)C(=O)Nc3c(Br)cc(F)cc32)s1 (configuration not stated)	0.16
COc1ccc(Cl)cc1NC(=O)CSc1nc(=O)n(CCN(C)C)c2c1CCCC2	16.1
Clc1ccccc1N/N=C/c1ccc2c(c1)OCO2	28.4
CCC(=O)N(C1=C(NC(C)C)C(=O)c2ccccc2C1=O)C(C)C	8.66
CC(=O)N(C1=C(N)C(=O)c2ccccc2C1=O)c1ccccc1	4.83
CC(CCc1ccccc1)NC(=O)CN(C)Cc1ccc(F)cc1 (configuration not stated)	18
CN(CC(=O)NCCc1ccc(F)cc1)Cc1ccccc1	20.9
COC(=O)/C(=C/c1c[nH]c2ccccc12)[N+](=O)[O-]	9.02
